# Results taken from PubChem BioAssay AID1159580 (chemical genetic matrix, 2015).
# Where “and” joins values, the source holds several entries; their conditions need not be identical. Equal entries are not always repeated. Screen size: about 5,500 compounds; about 2,000 (36%) were called active. Roughly 18% stayed inconclusive and do not appear here. The list shows a part of the results. Unmarked numbers belong to inactive results. Cut-off read from the data, not from the text of the source: active = normalized growth mostly below about 0.91 (no sharp cut-off); inconclusive = no clear call, values can overlap the other calls; inactive = mostly above about 0.92.
# Assay: chemical genetic growth profiling, strain panel (AID 1159580);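 note: tested at 20 µM; growth read once vehicle control cultures reached saturation at 30 °C; 1 = growth at the plate median or of vehicle wells; lower values mean less growth of the strain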
# Settings: S. cerevisiae deletion strains, growth OD
smiles,measurement,setting,value
COc1ccc(-c2c(O)c3c(OC)c4c(cc3oc2=O)OC(C)(C)C=C4)cc1,normalized growth,"locus YAL013W, strain DEP1, active compounds read low",0.959
same,normalized growth,"locus YAL021C, strain ccr4, active compounds read low",0.938
same,normalized growth,"locus YAL026C, strain drs2, active compounds read low",0.952
same,normalized growth,"locus YAL030W, strain snc1, active compounds read low",0.951
same,normalized growth,"locus YBL061C, strain skt5, active compounds read low",0.942
same,normalized growth,"locus YBR009C, strain hhf1, active compounds read low",0.953
same,normalized growth,"locus YBR021W, strain FUR4, active compounds read low",0.946
same,normalized growth,"locus YBR023C, strain chs3, active compounds read low",0.947
same,normalized growth,"locus YBR171W, strain sec66, active compounds read low",0.919
same,normalized growth,"locus YBR229C, strain ROT2, active compounds read low",0.951
same,normalized growth,"locus YBR231C, strain swc5, active compounds read low",0.954
same,normalized growth,"locus YBR279W, strain paf1, active compounds read low",0.972
same,normalized growth,"locus YCL011C, strain gbp2, active compounds read low",0.957
same,normalized growth,"locus YCL016C, strain dcc1, active compounds read low",0.955
same,normalized growth,"locus YCL029C, strain bik1, active compounds read low",0.937
same,normalized growth,"locus YCL061C, strain MRC1, active compounds read low",0.945
same,normalized growth,"locus YCL069W, strain vba3, active compounds read low",0.955
same,normalized growth,"locus YCR088W, strain abp1, active compounds read low",0.947
same,normalized growth,"locus YDL005C, strain med2, active compounds read low",0.966
same,normalized growth,"locus YDL035C, strain GPR1, active compounds read low",1
same,normalized growth,"locus YDL040C, strain nat1, active compounds read low",0.95
same,normalized growth,"locus YDL074C, strain BRE1, active compounds read low",0.967
same,normalized growth,"locus YDL101C, strain DUN1, active compounds read low",0.962
same,normalized growth,"locus YDL185W, strain tfp1, active compounds read low",0.944
same,normalized growth,"locus YDL192W, strain arf1, active compounds read low",0.959
same,normalized growth,"locus YDR001C, strain nth1, active compounds read low",0.948
same,normalized growth,"locus YDR069C, strain doa4, active compounds read low",0.992
same,normalized growth,"locus YDR101C, strain arx1, active compounds read low",0.961
same,normalized growth,"locus YDR137W, strain rgp1, active compounds read low",0.845 (active)
same,normalized growth,"locus YDR150W, strain NUM1, active compounds read low",0.936
same,normalized growth,"locus YDR159W, strain sac3, active compounds read low",1.01
same,normalized growth,"locus YDR162C, strain NBP2, active compounds read low",0.962
same,normalized growth,"locus YDR195W, strain ref2",0.981
same,normalized growth,"locus YDR297W, strain sur2, active compounds read low",1.02
same,normalized growth,"locus YDR318W, strain mcm21, active compounds read low",0.936
same,normalized growth,"locus YDR334W, strain swr1, active compounds read low",0.955
same,normalized growth,"locus YDR335W, strain msn5, active compounds read low",0.971
same,normalized growth,"locus YDR388W, active compounds read low",0.924 (active)
same,normalized growth,"locus YDR392W, strain spt3, active compounds read low",0.725 (active)
same,normalized growth,"locus YDR502C, strain sam2, active compounds read low",0.891 (active)
same,normalized growth,"locus YEL003W, strain gim4, active compounds read low",0.958
same,normalized growth,"locus YEL037C, strain rad23, active compounds read low",0.962
same,normalized growth,"locus YEL061C, strain CIN8 (second series), active compounds read low",0.957
same,normalized growth,"locus YER015W, strain faa2, active compounds read low",0.975
same,normalized growth,"locus YER016W, strain bim1, active compounds read low",0.951
same,normalized growth,"locus YER110C, active compounds read low",0.949
same,normalized growth,"locus YER111C, strain swi4, active compounds read low",0.969
same,normalized growth,"locus YER155C, strain BEM2 (second series), active compounds read low",0.963
same,normalized growth,"locus YER155C, strain BEM2, active compounds read low",0.956
same,normalized growth,"locus YER167W, strain BCK2, active compounds read low",0.954
same,normalized growth,"locus YFR010W, strain ubp6, active compounds read low",0.967
same,normalized growth,"locus YGL078C, strain dbp3, active compounds read low",0.99
same,normalized growth,"locus YGL086W, strain mad1, active compounds read low",0.949
same,normalized growth,"locus YGL167C, strain pmr1, active compounds read low",0.92
same,normalized growth,"locus YGL173C, strain kem1, active compounds read low",0.958
same,normalized growth,"locus YGL227W, strain vid30, active compounds read low",0.953
same,normalized growth,"locus YGL240W, strain doc1, active compounds read low",0.989
same,normalized growth,"locus YGL248W, strain PDE1, active compounds read low",0.979
same,normalized growth,"locus YGL253W, strain hxk2, active compounds read low",0.949
same,normalized growth,"locus YGR078C, strain PAC10, active compounds read low",0.984
same,normalized growth,"locus YGR135W, strain pre9, active compounds read low",0.931
same,normalized growth,"locus YGR252W, strain gcn5, active compounds read low",0.96
same,normalized growth,"locus YHR013C, strain ard1, active compounds read low",0.959
same,normalized growth,"locus YHR027C, strain rpn1, active compounds read low",0.973
same,normalized growth,"locus YHR030C, strain SLT2, active compounds read low",0.956 and 1
same,normalized growth,"locus YHR079C, strain IRE1 (second series), active compounds read low",0.953
same,normalized growth,"locus YHR079C, strain IRE1, active compounds read low",0.992
same,normalized growth,"locus YHR094C, strain hxt1, active compounds read low",0.939
same,normalized growth,"locus YHR129C, strain ARP1, active compounds read low",0.972
same,normalized growth,"locus YHR142W, strain chs7, active compounds read low",0.925
same,normalized growth,"locus YHR200W, strain rpn10, active compounds read low",0.946
same,normalized growth,"locus YIL066C, strain RNR3, active compounds read low",0.957
same,normalized growth,"locus YIL073C, strain SPO22, active compounds read low",0.919
same,normalized growth,"locus YIL125W, strain kgd1, active compounds read low",0.978
same,normalized growth,"locus YIR030C, strain dcg1, active compounds read low",0.958
same,normalized growth,"locus YJL092W, strain hpr5, active compounds read low",0.946
same,normalized growth,"locus YJL095W, strain BCK1 (second series), active compounds read low",0.954
same,normalized growth,"locus YJL095W, strain BCK1, active compounds read low",0.944 and 0.971
same,normalized growth,"locus YJL115W, strain asf1, active compounds read low",0.962
same,normalized growth,"locus YJL129C, strain trk1, active compounds read low",0.789 (active)
same,normalized growth,"locus YJL134W, strain LCB3, active compounds read low",0.942
same,normalized growth,"locus YJL154C, strain vps35, active compounds read low",0.958
same,normalized growth,"locus YJL164C, strain tpk1, active compounds read low",0.967
same,normalized growth,"locus YJL166W, strain qcr8, active compounds read low",0.966
same,normalized growth,"locus YJL168C, strain set2, active compounds read low",0.93 (active)
same,normalized growth,"locus YJL187C, strain SWE1 (second series), active compounds read low",0.943
